# Source: the supplement of paper PMC8728848
# Many of the other results were omitted from the sample, so the strongest signals are more common in it than they were.
# Key:
# Assay in all cases: glycan array binding signal (z-score within array); higher = stronger binding
# Settings in all cases: glycan notation: IUPAC condensed, linker removed
# [1] = biological target: Fuc(a1-2)Gal(b1-3)GlcNAc(b1-2)Man(a1-3)[Fuc(a1-2)Gal(b1-3)GlcNAc(b1-2)Man(a1-6)]Man(b1-4)GlcNAc(b1-4)GlcNAc
# Procedure, shortened: (§1)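 Glycan array data were curated from 3228 arrays in the Consortium for Functional Glycomics database and kept only where the protein sequence was available. Glycan names were converted to IUPAC-condensed notation, and columns mapping to the same glycan were averaged. The binding signal is a within-array Z-score, averaged across arrays of the same protein sequence at different concentrations or buffers and across linkers. Negative Z-scores can be read as non-binding.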
# [2] = biological target: Fuc(a1-2)Gal(b1-4)GlcNAc
# Procedure, shortened: as §1
# [3] = biological target: Fuc(a1-2)Gal(b1-4)GlcNAc(b1-2)[Fuc(a1-2)Gal(b1-4)GlcNAc(b1-4)]Man(a1-3)[Fuc(a1-2)Gal(b1-4)GlcNAc(b1-2)Man(a1-6)]Man(b1-4)GlcNAc(b1-4)GlcNAc
# Procedure, shortened: as §1
# [4] = biological target: Fuc(a1-2)Gal(b1-4)[Fuc(a1-3)]GlcNAc(b1-2)[Fuc(a1-2)Gal(b1-4)[Fuc(a1-3)]GlcNAc(b1-4)]Man(a1-3)[Fuc(a1-2)Gal(b1-4)[Fuc(a1-3)]GlcNAc(b1-2)Man(a1-6)]Man(b1-4)GlcNAc(b1-4)GlcNAc
# Procedure, shortened: as §1
# [5] = biological target: Fuc(a1-2)[GalNAc(a1-3)]Gal(b1-4)[Fuc(a1-3)]GlcNAc
# Procedure, shortened: as §1
# [6] = biological target: Fuc(a1-3)[Gal(b1-4)]GlcNAc
# Procedure, shortened: as §1
# [7] = biological target: Fuc(a1-3)[Gal(b1-4)]GlcNAc(b1-2)Man(a1-3)[Fuc(a1-3)[Gal(b1-4)]GlcNAc(b1-2)Man(a1-6)]Man(b1-4)GlcNAc(b1-4)GlcNAc
# Procedure, shortened: as §1
# [8] = biological target: Gal(a1-3)Gal(b1-4)GlcNAc
# Procedure, shortened: as §1
# [9] = biological target: Gal(a1-3)Gal(b1-4)[Fuc(a1-3)]GlcNAc
# Procedure, shortened: as §1
# [10] = biological target: Gal(b1-3)Gal
# Procedure, shortened: as §1
# [11] = biological target: Gal(b1-4)GlcNAc(b1-2)Man(a1-3)[Man(a1-6)]Man(b1-4)GlcNAc(b1-4)GlcNAc
# Procedure, shortened: as §1
# [12] = biological target: Gal(b1-4)GlcNAc(b1-3)[GlcNAc(b1-6)]Gal(b1-4)GlcNAc
# Procedure, shortened: as §1
# [13] = biological target: Gal(b1-4)GlcNAc(b1-6)GalNAc
# Procedure, shortened: as §1
# [14] = biological target: Gal(b1-6)Gal
# Procedure, shortened: as §1
# [15] = biological target: Gal6S(b1-4)Glc6S
# Procedure, shortened: as §1
# [16] = biological target: GalNAc(a1-3)GalNAc
# Procedure, shortened: as §1
# [17] = biological target: GlcA(b1-3)GlcNAc
# Procedure, shortened: as §1
# [18] = biological target: GlcNAc(b1-3)Gal(b1-3)GalNAc
# Procedure, shortened: as §1
# [19] = biological target: GlcNAc(b1-3)[GlcNAc(b1-6)]Gal(b1-4)GlcNAc
# Procedure, shortened: as §1
# [20] = biological target: GlcNAc(b1-3)[GlcNAc(b1-6)]GalNAc
# Procedure, shortened: as §1
# [21] = biological target: Man(a1-2)Man(a1-3)Man
# Procedure, shortened: as §1
# [22] = biological target: Man(b1-4)GlcNAc
# Procedure, shortened: as §1
# [23] = biological target: Neu5Ac(a2-3)Gal(b1-3)GalNAc6S
# Procedure, shortened: as §1
# [24] = biological target: Neu5Ac(a2-3)Gal(b1-3)GlcNAc
# Procedure, shortened: as §1
# [25] = biological target: Neu5Ac(a2-3)Gal(b1-3)[Neu5Ac(a2-3)Gal(b1-4)]GlcNAc
# Procedure, shortened: as §1
# [26] = biological target: Neu5Ac(a2-3)Gal(b1-3)[Neu5Ac(a2-6)]GalNAc
# Procedure, shortened: as §1
# [27] = biological target: Neu5Ac(a2-3)Gal(b1-4)GlcNAc(b1-2)Man
# Procedure, shortened: as §1
# [28] = biological target: Neu5Ac(a2-3)Gal(b1-4)GlcNAc6S
# Procedure, shortened: as §1
# [29] = biological target: Neu5Ac(a2-3)Gal(b1-4)[Fuc(a1-3)]GlcNAc(b1-3)Gal(b1-4)[Fuc(a1-3)]GlcNAc(b1-3)Gal(b1-4)[Fuc(a1-3)]GlcNAc
# Procedure, shortened: as §1
# [30] = biological target: Neu5Ac(a2-3)Gal6S(b1-4)GlcNAc
# Procedure, shortened: as §1
binder,measurement,setting,value
"SpnanA (Streptococcus pneumoniae), P62575 (protein) MVIEKEDVETNASNGQRVDLSSELDKLKKLENATVHMEFKPDAKAPAFYNLFSVSSATKKDEYFTMAVYNNTATLEGRGSDGKQFYNNYNDAPLKVKPGQWNSVTFTVEKPTAELPKGRVRLYVNGVLSRTSLRSGNFIKDMPDVTHVQIGATKRANNTVWGSNLQIRNLTVYNRALTPEEVQKRS",glycan array binding signal (z-score),[1],-0.237
same,glycan array binding signal (z-score),[2],-0.29
same,glycan array binding signal (z-score),[3],-0.131
same,glycan array binding signal (z-score),[4],-0.066
same,glycan array binding signal (z-score),[5],0.018
same,glycan array binding signal (z-score),[6],-0.28
same,glycan array binding signal (z-score),[7],-0.169
same,glycan array binding signal (z-score),[8],-0.256
same,glycan array binding signal (z-score),[9],-0.262
same,glycan array binding signal (z-score),[10],-0.211
same,glycan array binding signal (z-score),[11],0.687
same,glycan array binding signal (z-score),[12],-0.29
same,glycan array binding signal (z-score),[13],-0.295
same,glycan array binding signal (z-score),[14],-0.199
same,glycan array binding signal (z-score),[15],-0.104
same,glycan array binding signal (z-score),[16],-0.233
same,glycan array binding signal (z-score),[17],6.22
same,glycan array binding signal (z-score),[18],-0.164
same,glycan array binding signal (z-score),[19],-0.211
same,glycan array binding signal (z-score),[20],-0.222
same,glycan array binding signal (z-score),[21],-0.228
same,glycan array binding signal (z-score),[22],-0.307
same,glycan array binding signal (z-score),[23],3.01
same,glycan array binding signal (z-score),[24],3.08
same,glycan array binding signal (z-score),[25],6.34
same,glycan array binding signal (z-score),[26],3.24
same,glycan array binding signal (z-score),[27],2.64
same,glycan array binding signal (z-score),[28],3.89
same,glycan array binding signal (z-score),[29],-0.268
same,glycan array binding signal (z-score),[30],2.91
